Assay results: PubChem BioAssay AID602393 (Broad Institute, 2012)
Out of some 350,000 compounds screened, about 7,000 (2%) were called active. No stated cut-off is given here; in the data, active means activation above about 40%; inconclusive means no clear call, values can overlap the other calls; inactive means below that. For the sample, actives were picked, then their nearest neighbours and some compounds at random.

test: Bmi1 luciferase reporter increase in mESCs, primary screen, esBAF inhibitor project, mouse ES cells, Bmi1 luciferase knock-in, single point (AID 602393); details: 24 h, at 12.5 µM, hits give high values, 100% = twice the neutral-well signal;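 further: 0% = median of the plate's neutral control wells and 100% = double that signal; a rise in the Bmi1 reporter signal indicates esBAF inhibition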

Reporter increase, active:
O=C(Cc1ccc(Cl)cc1)c1ccccc1 61.9%
COc1ccc(-c2nnc(SCc3cccnc3)o2)cc1 52.4%
Cc1ccc(-n2c(SCC(=O)N3CCC(C(=O)O)CC3)nc3ccccc3c2=O)cc1C 42%
CC1CCN(C(=O)COC(=O)c2cc(=O)[nH]c3ccccc23)CC1 60.1%
c1ccc(-c2cc(-c3ccccc3)[nH]n2)cc1 42.5%

Reporter increase, inactive:
C[C@H](CO)N1C[C@H](C)[C@H](CN(C)S(=O)(=O)c2ccccc2)Oc2cc(Br)ccc2S1(=O)=O 3.8%
C[C@@H]1CN([C@@H](C)CO)C(=O)c2cc(-c3ccc(C#N)cc3)cnc2O[C@H]1CN(C)C(=O)CN(C)C 0.919%
Cc1cc(C)nc(NC(=O)Nc2ccccc2C(F)(F)F)n1 -6.57%
CCOC(=O)C1(CCOc2ccccc2)CCN(Cc2cc(OC)cc(OC)c2)CC1 -7.06%
O=C(Cc1ccncc1)NCC[C@@H]1CC[C@H](NC(=O)Nc2ccc(Cl)cc2)[C@@H](CO)O1 -1.9%
COc1ccc(NC(=O)N(C)C[C@@H]2OCCCC[C@H](C)Oc3ccc(NS(=O)(=O)c4c(C)noc4C)cc3C(=O)N([C@@H](C)CO)C[C@@H]2C)cc1 10.5%
Cc1ccccc1S(=O)(=O)NCC[C@@H]1CC[C@H](NC(=O)C2CCC2)[C@@H](CO)O1 -0.558%
CCCNC(=O)C[C@@H]1C[C@@H]2c3cc(N(C)C)ccc3O[C@@H]2[C@H](CO)O1 1.01%
COc1cccc(-c2ccc3c(c2)O[C@@H](CN(C)Cc2ccncc2)[C@H](C)CN([C@H](C)CO)S3(=O)=O)c1 0.833%
COc1ccc(CN2C[C@@H](C)[C@H](OC)CN(C)C(=O)c3cc(NC(C)=O)ccc3OC[C@@H]2C)cc1 1.02%
COCCCNC(=O)c1cccc2c(-c3ccc(O)c(OC)c3)coc12 12.3%
C/C=C/c1ccc([C@@H]2[C@H](CO)N(C(C)=O)[C@H]2CN(CC)C(=O)CN(C)C)cc1 -4.39%
Cc1ccnc(NC(=O)c2ccoc2C)c1 25.4%
O=C(C[C@H]1CC[C@@H](NC(=O)Cc2ccccn2)[C@H](CO)O1)NCCc1ccccc1 3.63%
O=C(NCc1cccnc1)C(=O)Nc1nc(-c2ccccc2)cs1 38.2%
CN1C(=O)c2cc(NC(=O)Nc3ccccc3Cl)ccc2OC[C@H]2O[C@@H](CC(=O)O)CC[C@H]21 3.49%
CO[C@@H]1CN(C)C(=O)c2cc(NC(=O)C3CCC3)ccc2OC[C@H](C)N(Cc2ccccn2)C[C@H]1C 1.86%
